The chains are these.
B1: TCTC (dsDNA)
DNA 1: GCTATCTAGTGCTCAGTACGCACTGTCTCAGGAAACTTCTGGCAGGACCAGGTCATGAGATCGGAAGAGCACACGTCTGAACTCCAGTCA
DNA 2: TGACTGGAGTTCAGACGTGTGCTCTTCCGATCTCATGACCTGGTCCTGCCAGAAGTTTCCTGAGACAGTGCGTACTGAGCACTAGATAGC
RNA: AAUUUCUACUCUUGUAGAUAGGAAACUUCUGGCAGGACC
B2: TTTG (dsDNA)
DNA 1: GCTATCTAGTGCTCAGTACGCACTGTTTGAGGAAACTTCTGGCAGGACCAGGTCATGAGATCGGAAGAGCACACGTCTGAACTCCAGTCA
DNA 2: TGACTGGAGTTCAGACGTGTGCTCTTCCGATCTCATGACCTGGTCCTGCCAGAAGTTTCCTCAAACAGTGCGTACTGAGCACTAGATAGC
RNA: AAUUUCUACUCUUGUAGAUAGGAAACUUCUGGCAGGACC
B3: TTAC (dsDNA)
DNA 1: GCTATCTAGTGCTCAGTACGCACTGTTACAGGAAACTTCTGGCAGGACCAGGTCATGAGATCGGAAGAGCACACGTCTGAACTCCAGTCA
DNA 2: TGACTGGAGTTCAGACGTGTGCTCTTCCGATCTCATGACCTGGTCCTGCCAGAAGTTTCCTGTAACAGTGCGTACTGAGCACTAGATAGC
RNA: AAUUUCUACUCUUGUAGAUAGGAAACUUCUGGCAGGACC
B4: TCTG (dsDNA)
DNA 1: GCTATCTAGTGCTCAGTACGCACTGTCTGAGGAAACTTCTGGCAGGACCAGGTCATGAGATCGGAAGAGCACACGTCTGAACTCCAGTCA
DNA 2: TGACTGGAGTTCAGACGTGTGCTCTTCCGATCTCATGACCTGGTCCTGCCAGAAGTTTCCTCAGACAGTGCGTACTGAGCACTAGATAGC
RNA: AAUUUCUACUCUUGUAGAUAGGAAACUUCUGGCAGGACC
B5: TTCC (dsDNA)
DNA 1: GCTATCTAGTGCTCAGTACGCACTGTTCCAGGAAACTTCTGGCAGGACCAGGTCATGAGATCGGAAGAGCACACGTCTGAACTCCAGTCA
DNA 2: TGACTGGAGTTCAGACGTGTGCTCTTCCGATCTCATGACCTGGTCCTGCCAGAAGTTTCCTGGAACAGTGCGTACTGAGCACTAGATAGC
RNA: AAUUUCUACUCUUGUAGAUAGGAAACUUCUGGCAGGACC
B6: TGTA (dsDNA)
DNA 1: GCTATCTAGTGCTCAGTACGCACTGTGTAAGGAAACTTCTGGCAGGACCAGGTCATGAGATCGGAAGAGCACACGTCTGAACTCCAGTCA
DNA 2: TGACTGGAGTTCAGACGTGTGCTCTTCCGATCTCATGACCTGGTCCTGCCAGAAGTTTCCTTACACAGTGCGTACTGAGCACTAGATAGC
RNA: AAUUUCUACUCUUGUAGAUAGGAAACUUCUGGCAGGACC
B7: TTCT (dsDNA)
DNA 1: GCTATCTAGTGCTCAGTACGCACTGTTCTAGGAAACTTCTGGCAGGACCAGGTCATGAGATCGGAAGAGCACACGTCTGAACTCCAGTCA
DNA 2: TGACTGGAGTTCAGACGTGTGCTCTTCCGATCTCATGACCTGGTCCTGCCAGAAGTTTCCTAGAACAGTGCGTACTGAGCACTAGATAGC
RNA: AAUUUCUACUCUUGUAGAUAGGAAACUUCUGGCAGGACC
B8: TTGA (dsDNA)
DNA 1: GCTATCTAGTGCTCAGTACGCACTGTTGAAGGAAACTTCTGGCAGGACCAGGTCATGAGATCGGAAGAGCACACGTCTGAACTCCAGTCA
DNA 2: TGACTGGAGTTCAGACGTGTGCTCTTCCGATCTCATGACCTGGTCCTGCCAGAAGTTTCCTTCAACAGTGCGTACTGAGCACTAGATAGC
RNA: AAUUUCUACUCUUGUAGAUAGGAAACUUCUGGCAGGACC
B9: TTCA (dsDNA)
DNA 1: GCTATCTAGTGCTCAGTACGCACTGTTCAAGGAAACTTCTGGCAGGACCAGGTCATGAGATCGGAAGAGCACACGTCTGAACTCCAGTCA
DNA 2: TGACTGGAGTTCAGACGTGTGCTCTTCCGATCTCATGACCTGGTCCTGCCAGAAGTTTCCTTGAACAGTGCGTACTGAGCACTAGATAGC
RNA: AAUUUCUACUCUUGUAGAUAGGAAACUUCUGGCAGGACC
B10: TTAA (dsDNA)
DNA 1: GCTATCTAGTGCTCAGTACGCACTGTTAAAGGAAACTTCTGGCAGGACCAGGTCATGAGATCGGAAGAGCACACGTCTGAACTCCAGTCA
DNA 2: TGACTGGAGTTCAGACGTGTGCTCTTCCGATCTCATGACCTGGTCCTGCCAGAAGTTTCCTTTAACAGTGCGTACTGAGCACTAGATAGC
RNA: AAUUUCUACUCUUGUAGAUAGGAAACUUCUGGCAGGACC
B11: TGTC (dsDNA)
DNA 1: GCTATCTAGTGCTCAGTACGCACTGTGTCAGGAAACTTCTGGCAGGACCAGGTCATGAGATCGGAAGAGCACACGTCTGAACTCCAGTCA
DNA 2: TGACTGGAGTTCAGACGTGTGCTCTTCCGATCTCATGACCTGGTCCTGCCAGAAGTTTCCTGACACAGTGCGTACTGAGCACTAGATAGC
RNA: AAUUUCUACUCUUGUAGAUAGGAAACUUCUGGCAGGACC
B12: TTGC (dsDNA)
DNA 1: GCTATCTAGTGCTCAGTACGCACTGTTGCAGGAAACTTCTGGCAGGACCAGGTCATGAGATCGGAAGAGCACACGTCTGAACTCCAGTCA
DNA 2: TGACTGGAGTTCAGACGTGTGCTCTTCCGATCTCATGACCTGGTCCTGCCAGAAGTTTCCTGCAACAGTGCGTACTGAGCACTAGATAGC
RNA: AAUUUCUACUCUUGUAGAUAGGAAACUUCUGGCAGGACC
B13: TTTC (dsDNA)
DNA 1: GCTATCTAGTGCTCAGTACGCACTGTTTCAGGAAACTTCTGGCAGGACCAGGTCATGAGATCGGAAGAGCACACGTCTGAACTCCAGTCA
DNA 2: TGACTGGAGTTCAGACGTGTGCTCTTCCGATCTCATGACCTGGTCCTGCCAGAAGTTTCCTGAAACAGTGCGTACTGAGCACTAGATAGC
RNA: AAUUUCUACUCUUGUAGAUAGGAAACUUCUGGCAGGACC

The target in one assay is dAsCas12a WT (Acidaminococcus sp., UniProt U2UMQ6 1-1307, D908A;E993A;D1235A). The assay is described as follows: Spec-seq (native PAGE EMSA with sequencing of bound and unbound); 25 mM Tris-HCl pH 7.4, 150 mM KCl, 5 mM MgCl2, 10% glycerol, 1 mM DTT, 40 ng/uL salmon sperm DNA; 400 nM Cas12a, 480 nM crRNA, 50 nM library, 37 C 1 h; native P; high values mean tight binding.
Conditions: not given
Background: In EMSA bound probe runs differently from free probe, usually more slowly.
In the case of B1, the binding signal was -5.94 lnKA.

Consider B2, for which the binding signal is -1.4 lnKA.

In the case of B3, the binding signal was -8.99 lnKA.

Molecule B4 came in with a binding signal of -6.99 lnKA.

Take B5: the binding signal is -7.28 lnKA.

As to B6, the binding signal is -7.99 lnKA.

The molecule B7 displayed a binding signal of -8.65 lnKA.

With B8, the binding signal is -8.14 lnKA.

The molecule B9 had a binding signal of -7.22 lnKA.

B10 showed a binding signal of -8.61 lnKA.

B11 yielded a binding signal of -8.93 lnKA.

The molecule B12 registered a binding signal of -8.28 lnKA.

In turn, B13 returned a binding signal of 0.0688 lnKA.

In a further assay the target is dAsCas12a Ultra (Acidaminococcus sp., UniProt U2UMQ6 1-1307, M537R;F870L;D908A;E993A;D1235A). Nature of the assay: Spec-seq (native PAGE EMSA with sequencing of bound and unbound); 25 mM Tris-HCl pH 7.4, 150 mM KCl, 5 mM MgCl2, 10% glycerol, 1 mM DTT, 40 ng/uL salmon sperm DNA; 400 nM Cas12a, 480 nM crRNA, 50 nM library, 37 C 1 h; native PAGE at room temperature; high values mean tight binding. Conditions: protein: recombinant.
Consider B1, for which the binding signal was -3.61 lnKA.

Regarding B2, the binding signal was -0.474 lnKA.

With B3, the binding signal was -7.13 lnKA.

For B4, the binding signal was -4.53 lnKA.

For the molecule B5, the binding signal was -4.81 lnKA.

As for B6, the binding signal is -6.4 lnKA.

As to B7, the binding signal is -6.53 lnKA.

As for B8, the binding signal is -6.6 lnKA.

For the molecule B9, the binding signal is -4.73 lnKA.

Take B10: the binding signal is -7.33 lnKA.

Consider B11, for which the binding signal is -7.57 lnKA.

For the molecule B12, the binding signal was -6.02 lnKA.

Take B13: the binding signal is -0.0656 lnKA.

For another assay, the target named is dAsCas12a E174R (Acidaminococcus sp., UniProt U2UMQ6 1-1307, E174R;D908A;E993A;D1235A). The description is as above. The settings on record: protein: recombinant.
Regarding B1, the binding signal was -3.18 lnKA.

With B2, the binding signal was -0.628 lnKA.

As for B3, the binding signal is -6.79 lnKA.

Regarding B4, the binding signal was -4.57 lnKA.

For B5, the binding signal was -4.78 lnKA.

B6: the binding signal is -6.64 lnKA.

Regarding B7, the binding signal is -6.23 lnKA.

Take B8: the binding signal is -7.49 lnKA.

Regarding B9, the binding signal is -3.99 lnKA.

Consider B10, for which the binding signal was -7.28 lnKA.

On to B11, for which the binding signal was -7.56 lnKA.

Take B12: the binding signal is -6.51 lnKA.

B13: the binding signal is -0.339 lnKA.

The target in the next assay is dAsCas12a S542R (Acidaminococcus sp., UniProt U2UMQ6 1-1307, S542R;D908A;E993A;D1235A). Described as above. The settings on record: protein: recombinant.
Regarding B1, the binding signal is -4.47 lnKA.

In the case of B2, the binding signal is -0.333 lnKA.

Regarding B3, the binding signal was -6.51 lnKA.

Turning to B4, the binding signal was -5.38 lnKA.

As to B5, the binding signal was -1.16 lnKA.

On to B6, for which the binding signal is -6.54 lnKA.

As for B7, the binding signal is -3.26 lnKA.

Turning to B8, the binding signal is -6.46 lnKA.

As to B9, the binding signal was -1.85 lnKA.

Consider B10, for which the binding signal was -6.82 lnKA.

As to B11, the binding signal is -7.52 lnKA.

Consider B12, for which the binding signal is -6.74 lnKA.

On to B13, for which the binding signal was -0.143 lnKA.

In the next assay the target is dAsCas12a K548R (Acidaminococcus sp., UniProt U2UMQ6 1-1307, K548R;D908A;E993A;D1235A). Described as above. The settings on record: protein: recombinant.
On to B1, for which the binding signal is -8.65 lnKA.

As for B2, the binding signal was -0.458 lnKA.

B3: the binding signal is -8.18 lnKA.

For B5, the binding signal is -6.53 lnKA.

In the case of B6, the binding signal is -7.23 lnKA.

For the molecule B7, the binding signal was -8.32 lnKA.

For B8, the binding signal was -8.53 lnKA.

Regarding B9, the binding signal was -6.86 lnKA.

B10: the binding signal was -8.66 lnKA.

As to B11, the binding signal was -6.58 lnKA.

For B12, the binding signal is -7.43 lnKA.

Regarding B13, the binding signal came to 0.462 lnKA.

Another assay addresses d-enCas12a (Acidaminococcus sp., UniProt U2UMQ6 1-1307, E174R;S542R;K548R;D908A;E993A;D1235A). The description is as above. Conditions: protein: recombinant.
Regarding B1, the binding signal is -3.15 lnKA.

With B2, the binding signal was -0.151 lnKA.

On to B3, for which the binding signal is -1.59 lnKA.

For the molecule B4, the binding signal was -4.86 lnKA.

Turning to B5, the binding signal is -0.274 lnKA.

For the molecule B6, the binding signal is -0.876 lnKA.

On to B7, for which the binding signal was -0.829 lnKA.

On to B8, for which the binding signal was -4.32 lnKA.

As to B9, the binding signal is -0.506 lnKA.

With B10, the binding signal was -3.79 lnKA.

With B11, the binding signal is -0.999 lnKA.

Turning to B12, the binding signal is -2.75 lnKA.

For the molecule B13, the binding signal amounted to 0.00167 lnKA.

Another assay concerns the target d-enCas12a-Ultra (Acidaminococcus sp., UniProt U2UMQ6 1-1307, E174R;S542R;K548R;M537R;F870L;D908A;E993A;D1235A). The description is as above. Conditions: protein: recombinant.
As to B1, the binding signal is -0.761 lnKA.

Consider B2, for which the binding signal was -0.067 lnKA.

B3: the binding signal is -0.507 lnKA.

For the molecule B4, the binding signal was -1.79 lnKA.

Turning to B5, the binding signal was -0.0946 lnKA.

On to B6, for which the binding signal was -0.296 lnKA.

For the molecule B7, the binding signal is -0.251 lnKA.

Regarding B8, the binding signal was -2.04 lnKA.

Take B9: the binding signal was -0.166 lnKA.

As for B10, the binding signal was -1.68 lnKA.

Consider B11, for which the binding signal is -0.323 lnKA.

On to B12, for which the binding signal was -0.707 lnKA.

Turning to B13, the binding signal was determined as 0.033 lnKA.

The values above are taken from publication PMC8222333, “AsCas12a ultra nuclease facilitates the rapid generation of therapeutic cell medicines”.
